Results: the supplement of paper PMC4466140

B1: unnamed (peptide)
chain: FLIKFTPKFPQSIDH

What follows are binders tested against ScBbc1 (assay: SPOT peptide array binding signal intensity (averaged, normalized) (arbitrary units (background-subtracted, floor 0; scale differs between SH3 domains)); higher = stronger binding of the SH3 domain to the peptide).
How it was run: (§1)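 GST-fused SH3 domains, from four yeast species, were produced in E. coli BL21(DE3) and captured on glutathione Sepharose. Membranes of cellulose carrying synthetic 15-mer peptides, in which cysteines had been replaced by serines, were exposed to each domain at 10 μg/ml overnight at 4°C in TBS-based blocking buffer. After anti-GST antibody, an HRP anti-mouse secondary and luminol, spots were imaged and quantified using Genespotter. Binding signal is normalized and background-subtracted spot intensity, averaged over replicates, in arbitrary units that differ between domains.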
For B1, the “SPOT peptide array binding signal intensity” value was 5.5.

The binders below were run against ScBem1-D1 in the same assay as above.
How it was run: as §1
For B1, the “SPOT peptide array binding signal intensity” value was 47.5.

These binders were tested against ScBzz1-D1 in the same assay as above.
How it was run: as §1
For B1, the “SPOT peptide array binding signal intensity” value was 224.

The binders below were run against ScBzz1-D2 in the same assay as above.
How it was run: as §1
B1 was tested, and the “SPOT peptide array binding signal intensity” value was 611.

These binders were tested against ScCyk3 in the same assay as above.
How it was run: as §1
For B1, the “SPOT peptide array binding signal intensity” value was 145.

What follows are binders tested against ScFus1 in the same assay as above.
How it was run: as §1
B1 was tested, and the “SPOT peptide array binding signal intensity” value was 1850.

What follows are binders tested against ScHof1 in the same assay as above.
How it was run: as §1
In the case of B1, the “SPOT peptide array binding signal intensity” value is reported as 3.25.

Each binder was assayed against ScHse1 in the same assay as above.
How it was run: as §1
For B1, the “SPOT peptide array binding signal intensity” value was 2710.

These binders were tested against ScLsb1 in the same assay as above.
How it was run: as §1
For B1, the “SPOT peptide array binding signal intensity” value was 1.

These binders were tested against ScLsb2 in the same assay as above.
How it was run: as §1
In the case of B1, the “SPOT peptide array binding signal intensity” value is reported as 9.

The binders below were run against ScLsb3 in the same assay as above.
How it was run: as §1
For B1, the “SPOT peptide array binding signal intensity” value was 706.

Each binder was assayed against ScLsb4 in the same assay as above.
How it was run: as §1
B1 was tested, and the “SPOT peptide array binding signal intensity” value was 80.

What follows are binders tested against ScMyo3 in the same assay as above.
How it was run: as §1
In the case of B1, the “SPOT peptide array binding signal intensity” value is reported as 15.5.

Each binder was assayed against ScMyo5 in the same assay as above.
How it was run: as §1
B1 was tested, and the “SPOT peptide array binding signal intensity” value was 14.

The binders below were run against ScNbp2 in the same assay as above.
How it was run: as §1
With B1 the “SPOT peptide array binding signal intensity” value was 715.

The binders below were run against ScPex13 in the same assay as above.
How it was run: as §1
For B1, the “SPOT peptide array binding signal intensity” value was 86.5.

Each binder was assayed against ScRvs167 in the same assay as above.
How it was run: as §1
B1 was tested, and the “SPOT peptide array binding signal intensity” value was 47.

What follows are binders tested against ScSho1 in the same assay as above.
How it was run: as §1
With B1 the “SPOT peptide array binding signal intensity” value was 2000.

These binders were tested against ScSla1-D1-D2 in the same assay as above.
How it was run: as §1
With B1 the “SPOT peptide array binding signal intensity” value was 322.

These binders were tested against ScSla1-D3 in the same assay as above.
How it was run: as §1
B1 was tested, and the “SPOT peptide array binding signal intensity” value was 232.

These binders were tested against SpAbp1-D1 in the same assay as above.
How it was run: as §1
B1 was tested, and the “SPOT peptide array binding signal intensity” value was 50.5.

These binders were tested against SpBbc1 in the same assay as above.
How it was run: as §1
With B1 the “SPOT peptide array binding signal intensity” value was 27.

Each binder was assayed against SpBzz1-D1 in the same assay as above.
How it was run: as §1
For B1, the “SPOT peptide array binding signal intensity” value was 1440.

The binders below were run against SpBzz1-D2 in the same assay as above.
How it was run: as §1
With B1 the “SPOT peptide array binding signal intensity” value was 17.8.

These binders were tested against SpCyk3 in the same assay as above.
How it was run: as §1
With B1 the “SPOT peptide array binding signal intensity” value was 48.5.

These binders were tested against SpHof1 in the same assay as above.
How it was run: as §1
For B1, the “SPOT peptide array binding signal intensity” value was 662.

These binders were tested against SpHof1-2 in the same assay as above.
How it was run: as §1
For B1, the “SPOT peptide array binding signal intensity” value was 126.

Each binder was assayed against SpHof1-3 in the same assay as above.
How it was run: as §1
For B1, the “SPOT peptide array binding signal intensity” value was 1580.

What follows are binders tested against SpHse1 in the same assay as above.
How it was run: as §1
For B1, the “SPOT peptide array binding signal intensity” value was 1950.

These binders were tested against SpLsb1 in the same assay as above.
How it was run: as §1
B1 was tested, and the “SPOT peptide array binding signal intensity” value was 11.5.

The binders below were run against SpLsb4 in the same assay as above.
How it was run: as §1
With B1 the “SPOT peptide array binding signal intensity” value was 610.

These binders were tested against SpMyo1 in the same assay as above.
How it was run: as §1
B1 was tested, and the “SPOT peptide array binding signal intensity” value was 75.

What follows are binders tested against SpNbp2 in the same assay as above.
How it was run: as §1
For B1, the “SPOT peptide array binding signal intensity” value was 1010.

These binders were tested against SpPex13 in the same assay as above.
How it was run: as §1
With B1 the “SPOT peptide array binding signal intensity” value was 309.

The binders below were run against SpRvs167 in the same assay as above.
How it was run: as §1
B1 was tested, and the “SPOT peptide array binding signal intensity” value was 49.8.

Each binder was assayed against SpSla1-D1-D2 in the same assay as above.
How it was run: as §1
With B1 the “SPOT peptide array binding signal intensity” value was 4.

What follows are binders tested against SpSla1-D3 in the same assay as above.
How it was run: as §1
In the case of B1, the “SPOT peptide array binding signal intensity” value is reported as 172.
